# HTT ATP protect: protects HTT-Q103 PC12 cells, measured by ATP; PC12 HTT-Q103 induced, cytoprotection, ATP luminescence, 40 h; Potency, µM (highest dose often 56.4 µM), for the others: cytoprotection (ATP increase), actives largely listed as activators; actives 0.14% (n = 230,000); AID 1471; also: potency is read from the fitted curve at half-maximal effect; % of control where 0% means no effect; nearly all actives have a fitted effect of over 45% in size
#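 Quantitative HTS on tebufenozide-induced (100 nM) PC12 cells expressing HTTQ103 exon 1–GFP; compounds tested as a concentration series; survival measured via cellular ATP.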
# PNC inhibitor: blocks assembly of the perinucleolar compartment | AID 2417 | actives 3.1% (n = 140,000) | PC3M PTB-GFP, PNC prevalence imaging, 16 h; stronger effect = lower value | activity change (PNC), negative = inhibition, % at 10 µM;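 active = readout at or below -70, meaning at least 70% loss of cells showing the perinucleolar compartment, a nuclear body marking cancer cells; inconclusive = readout between -30 and a set limit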;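 also: plate controls were DMSO wells for no effect and camptothecin positive control wells for full effect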
#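 Read-out is percentage of cells bearing a perinucleolar compartment, from automated 20x imaging of fixed, Hoechst-stained PC3M PTB-GFP cells. Cells were seeded 4 h, then exposed 16 h to compound (23 nl of library stock) in duplicate plates.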
# HttQ103 aggreg: inhibitors of mutant huntingtin aggregate formation in PC12 cells; PC12 HttQ103-GFP aggregates, Acumen cytometry, 40 h; Potency, µM (series often up to 46.1 µM), for inactives: at the top dose activity change, negative = inhibition, hits mostly inhibitors; actives 1.1% (n = 220,000); AID 1688; also: potency is read from the fitted curve at half-maximal effect; % is scaled to controls: 0 for no effect and ±100 for the full control effect; nearly all actives have a fitted effect of over 60% in size
#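 Aggregate formation scored by laser-scanning cytometer (488 excitation, 500–530 emission) in lysed PC12 cells expressing Q103-GFP after 100 nM tebufenozide induction; library tested in dose series, with ATPLite reagent added in the multiplex.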
# An asterisk follows results filed as active; u = inconclusive; x = no result given; [ ] = dose if it differs, or a comment. Shown is part of a subset that was picked to be rich in hits. Unless noted, calls follow the shape of the dose curve; as a rule, active = well fitted curve in the direction sought with a large enough effect; inconclusive = small, poorly fitted or top-dose-only effect, or another doubt; inactive = no such curve, though single readings can be large; an effect the other way counts as inactive or inconclusive.
SMILES,HTT ATP protect,PNC inhibitor,HttQ103 aggreg
CC(=O)Nc1cc(C(=O)N2CCCC2)ccc1S(=O)(=O)c1ccc(C)cc1,-3%,16,6%
Cc1cccc(C)c1OCC(O)CN1CCN(c2ccccn2)CC1 (centres undefined),-32%,x,-4%
Cc1ccc(Nc2nc(NCc3ccco3)c3ccccc3n2)cc1,-92%,x,11µM*
CCN(CC)S(=O)(=O)c1cccc(C(=O)N2CC(O)CC2C(=O)O)c1 (centres undefined),u,-107*,-4%
COc1ccc(/C=N/Nc2ccccc2)cc1Cn1nc(C)c([N+](=O)[O-])c1C,-7%,-98*,-19%
Cc1ccccc1CSCCNC(=O)Nc1ccccc1,-123%,x,u
COc1ccc(S(=O)(=O)Nc2cccc(SC)c2)cc1OC,5%[10 µM],7,0.71µM*
COc1ccc(CC(=O)Nc2ccc3c(c2)CCC3)cc1OC,2%,-8,13µM*
N/C(=N\OC(=O)COc1ccc(Br)cc1)c1ccncc1,x,-102*,-8%
CCOC(=O)c1ccc(N=c2scc(C)n2CC)cc1,43%[10 µM],x,12%
CC(C)(C)OC(=O)N[C@@H](Cc1ccccc1)c1nnc(S(=O)(=O)Cc2cccc(F)c2)o1,7%[0.074 µM],-107*,u
c1ccc(CSc2nnnn2-c2cccc3ccccc23)nc1,-8%,u,-12%
O=C(Nc1ccccc1Cc1ccccc1)c1oc2ccccc2c1COc1ccccc1,15%[10 µM],u,-3%
Cn1c(=O)c(CCc2ccccc2)nc2cnc(N3CCNCC3)nc21,-295%,x,x
CC(C)c1ccc(C(=O)N2CCN(c3cnn(C)c(=O)c3Cl)CC2)cc1,12%[10 µM],x,19%[9.22 µM]
Cc1cc(N2CCN(S(=O)(=O)c3ccc(Br)cc3)CC2)n2ncnc2n1,18%[10 µM],x,0%[9.22 µM]
O=C(O)CC1(CC(=O)N2CCN(CCO)CC2)CCCC1,-16%,x,-4%
Cc1cc(C)cc(-n2c(SC(C)C(=O)NCc3ccc4c(c3)OCO4)nc3ccccc3c2=O)c1 (centres undefined),-7%[10 µM],-10,-12%
O=C1c2cccnc2C(=O)N1Cc1ccco1,-9%,10,13%
CCN(CC)CCn1c(C)nc2ccccc21,-3%[10 µM],x,-10%[9.22 µM]
CCN1C(=O)c2cccc3c(S(=O)(=O)N(C(=O)c4cccnc4)c4ccc(OC)cc4)ccc1c23,x,u,0%
O=C1C(Cl)=C(NCCN2CCCCC2)C(=O)c2ccccc21,-177%,x,u
COC(=O)c1ccc2c(=O)n(CCO)c(=S)[nH]c2c1,6%[0.074 µM],u,16%
CCCS(=O)(=O)n1nc(-c2ccc(Br)cc2)cc1N,3%,-119*,27%
Cc1nccn1CC1CCC2C(C1=O)c1ccccc1N2C (centres undefined),-35%,x,x
SMILES,HTT ATP protect,PNC inhibitor,HttQ103 aggreg
CN1/C(=C/c2cc[n+](C)c3ccccc23)C=Cc2ccccc21,-130%,x,2.5µM*
CC(=O)c1c(O)cc(C)n(Nc2nc(C)cc(C)n2)c1=O,-2%,16,1.3µM*
COc1cc(C(=O)NC(=S)Nc2nccs2)cc(OC)c1OC,-25%,x,1%
Oc1ccc(Br)cc1C=Nc1ccc2c3c(cccc13)CC2,x,-98*,-19%
CN1/C(=C\C(=O)C[n+]2ccc(C(=O)c3ccccc3)cc2)C(C)(C)c2ccccc21,-18%[10 µM],x,13µM*
COc1ccc(C(=O)c2ccc(N(C)C)cc2)c(OC)c1,-88%,u,-33%
COc1ccc(CNC(=S)N2CCN(S(=O)(=O)c3cccc(F)c3)CC2)cc1,-2%[10 µM],x,-17%[9.22 µM]
NC(N)=S,-3%,x,x
O=c1[nH]c2cc(Cl)ccc2n(CCNc2ncc(C(F)(F)F)cc2Cl)c1=O,-9%,33,5%
CCN(CC)S(=O)(=O)c1cccc(-c2nnc(SCC(=O)c3cc(C)n(C4CC4)c3C)o2)c1,u,1,-20%
COc1ccccc1NC(=O)CN1CCN(CC(=O)Nc2ccc(OCc3ccccc3)cc2)CC1,-73%,49,u
COC(=O)Cc1ccc(NC(=S)N2CCCCC2C)cc1 (centres undefined),-6%[10 µM],x,6%
Cc1ccc(OCc2nnc(SCC(=O)Nc3ccc4c(c3)OCO4)n2C)cc1,-4%[1.9 µM],u,-7%
COc1ccc(NC(=S)N(CCc2c(C)[nH]c3ccccc23)Cc2ccco2)cc1,x,30,7%
O=C(CSc1c2c(nc3ccccc13)CCCC2)NCc1ccco1,u,x,13µM*
C=CCN1C(=O)/C(=c2\sc3nc(=O)c(Cc4ccc(OC)c(OC)c4)nn3c2=O)c2ccccc21,32%[10 µM],x,1%[9.22 µM]
CC1=C(C(=O)Nc2ccccc2)C(c2ccco2)C(C#N)=C(SCc2ccccc2)N1 (centres undefined),3%,u,-25%
Cc1ccc(C(=O)OCC(=O)Nc2ccc3c(c2)OCO3)o1,-22%[0.074 µM],-100*,14%
O=C(Nc1nccs1)c1ccc(Br)o1,-5%[10 µM],-100*,-3%
C=CCNC(=S)Nc1ccc(Br)cc1F,8%[10 µM],-88*,7%
COc1ccc2cc(C)c3nnc(SCC(=O)Nc4nc(-c5ccc(F)cc5)cs4)n3c2c1,-24%[10 µM],22,9%
COc1ccc(C(=O)NCc2nnc(SCC(=O)N3CCOCC3)o2)cc1OC,-8%,x,-9%
CCCc1cc(=O)n2[nH]c(-c3ccc(Br)cc3)cc2n1,-11%[10 µM],-100*,-29%
CCOc1ccccc1/C=c1\sc2ncnn2c1=O,-24%,58,0%
CCOc1ccc(-n2c(SCc3nc(-c4cccs4)no3)nnc2-c2ccncc2)cc1,4%,10,-4%
SMILES,HTT ATP protect,PNC inhibitor,HttQ103 aggreg
COc1ccc(OC)c(NC(=O)CSc2ncccc2C(=O)O)c1,13%[10 µM],u,-8%
CN1CCN(c2ncc3nc(-c4cccc(C#N)c4)c(=O)n(CCc4ccccc4)c3n2)CC1,-34%,x,x
CCOc1ccc(C(=O)NC2CCN(S(C)(=O)=O)CC2)cc1,-1%,-87*,-5%
N#Cc1c(NC(=O)CSc2n[nH]c(N)n2)oc(-c2ccccc2)c1-c1ccccc1,8%,40,1%
O=C(N/N=C/c1c[nH]c2ccccc12)C1CC(=O)N(c2ccccc2)C1 (centres undefined),-42%,x,1%
Cn1c(=O)oc2cc(S(=O)(=O)N3CCC(C(=O)NCc4ccc(F)cc4)CC3)ccc21,-13%,u,2%
Cc1ccc(S(=O)(=O)/N=C2\CN(C)C(=O)N2C)cc1,x,-113*,-14%
CC(OC(=O)C1CC(O)CN1S(=O)(=O)c1ccccc1[N+](=O)[O-])C(=O)N1CCCCC1 (centres undefined),10%[10 µM],u,-4%
CC(C)NC(=O)CC(=O)N/N=C\c1ccccc1C(=O)O,-1%[10 µM],x,6%[9.22 µM]
COC(=O)[C@@]1(Cc2ccc(OC)cc2)[C@H]2c3cc(C(=O)N4CCCC4)n(CCc4ccc(O)c(O)c4)c3C[C@H]2CN1C(=O)c1ccccc1,11µM*,x,x
CCOc1ccc(NC(=O)C(C)Oc2ccccc2C(=O)Nc2cccc(Cl)c2Cl)cc1 (centres undefined),-26%,-110*,-5%
NC(=S)NN=C1C2CC3CC(C2)CC1C3,1%[10 µM],x,10%
CCN(CC)c1ccc(NC(=O)/C=C\c2ccccc2Cl)cc1,-37%[10 µM],-81*,-15%
CC(C)(C)c1ccc(C(=O)N/C(=C/c2cccs2)C(=O)NCc2ccco2)cc1,-2%[10 µM],12,12%
Cc1ccc2nsnc2c1NS(=O)(=O)c1c(C)ccc2nsnc12,-12%,-13,-5%
CC1(C)Cc2c(c(=S)nc(-c3ccccc3)n2CCO)CO1,20µM*,2,-26%
Cc1cc(C)nc(SCc2nnc(SCC(=O)Nc3nccs3)n2C)n1,8%[10 µM],-100*,-2%
